High-throughput results as filed in PubChem BioAssay.
HCMV inh: human cytomegalovirus inhibition; AID 1259415; activity change, negative = inhibition, % at 57.5 µM; HFF cells, HCMV-luciferase reporter, 72 h; active compounds read low; 4.5% of 410,000 active; in the data active = activity change below about -60%; inconclusive = no clear call, values can overlap the other calls; inactive = above about -39%; also: % is scaled to controls: 0 for no effect and ±100 for the full control effect
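Screen run at 2 compound doses on HFFs infected with reporter HCMV, MOI 1 PFU/cell. Luciferase activity from cell lysates at 72 h post infection gave inhibition relative to buffer-only and Salinomycin wells.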
AmpC detergent: AmpC beta-lactamase inhibition with detergent present; P00811; AmpC hydrolysis of nitrocefin, absorbance 480 nm, 0.01% Triton; AID 485294; 0.041% of 370,000 active; Potency, µM (highest dose often 114 µM), for inactives: at the top dose activity change, negative = inhibition, most hits filed as inhibitors;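 also: potency is read from the fitted curve at half-maximal effect; 0% = no-compound wells and -100% = no-enzyme wells; nearly all actives have a fitted effect of over 25% in size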
Target sequence (P00811 whole entry, looked up): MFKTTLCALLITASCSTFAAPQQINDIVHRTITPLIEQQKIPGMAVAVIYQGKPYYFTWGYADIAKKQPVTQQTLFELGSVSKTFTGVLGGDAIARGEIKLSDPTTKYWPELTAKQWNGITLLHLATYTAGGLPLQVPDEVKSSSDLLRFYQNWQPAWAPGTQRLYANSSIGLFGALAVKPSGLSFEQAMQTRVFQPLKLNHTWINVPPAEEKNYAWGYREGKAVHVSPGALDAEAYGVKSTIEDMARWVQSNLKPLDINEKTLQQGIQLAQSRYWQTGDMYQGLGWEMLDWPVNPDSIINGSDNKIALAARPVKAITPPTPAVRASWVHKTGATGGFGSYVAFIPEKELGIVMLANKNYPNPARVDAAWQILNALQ
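AmpC (5.3 nM in the dispensed reagent) in 20 mM phosphate pH 7.0 with 0.01% (detergent screen) or 0.0001% Triton X-100 was preincubated with compounds for 15 min at room temperature. Nitrocefin was then added from an 800 uM solution, and hydrolysis was followed at 480 nm.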
AmpC inh no detg: blocks E. coli AmpC beta-lactamase in detergent-free assay; AmpC nitrocefin hydrolysis, absorbance 480 nm, 0.0001% Triton; Potency, µM (highest dose often 57.1 µM), for the others: top-dose activity change, negative = inhibition, hits mostly inhibitors; 0.52% of 330,000 active;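 also: potency is read from the fitted curve at half-maximal effect; plate controls were no compound for no effect and no enzyme for full effect; nearly all actives have a fitted effect of over 20% in size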
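AmpC (5.3 nM in the dispensed reagent) in 20 mM phosphate pH 7.0 with 0.01% (detergent screen) or 0.0001% Triton X-100 was preincubated with compounds for 15 min at room temperature. Nitrocefin was then added from an 800 uM solution, and hydrolysis was followed at 480 nm.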
FMDV inh: foot and mouth disease virus antiviral activity; Potency, µM (top dose mostly 57.9 µM), inactives show top-dose activity change, negative = inhibition, hits mostly inhibitors; FMDV antiviral cell-based qHTS; 1.2% of 410,000 active; calls by dose curve; tested in HEK293T cells; also: read-out not given here; potency is read from the fitted curve at half-maximal effect; % is scaled to controls: 0 for no effect and ±100 for the full control effect; nearly all actives have a fitted effect of over 45% in size
HCV inh: blocks hepatitis C virus. Huh7.5.1 HCVcc-Cre infection, luciferase reporter, 44 h. Potency, µM (highest dose often 41.8 µM), for the others: at the top dose activity change, negative = inhibition, usual class: inhibitors. 3.4% of 340,000 active; also: potency is read from the fitted curve at half-maximal effect; % is scaled to controls: 0 for no effect and ±100 for the full control effect
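HCVcc-Cre virus at an moi near 0.5 was added right after compound to cells cultured 4 h from seeding (1,000 cells/well). Luciferase activity was determined 44 h later, 15 min after substrate addition at RT.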
HCV inh confirm: HCV inhibition, cherry-pick confirmation. AID 720575. shares compounds with HCV inh. HCVcc-Cre infectious virus cell assay, luciferase, inhibition. 78% of 640 active. Potency, µM (titrated, usually from 41.8 µM), for the others: top-dose activity, negative = inhibition, most hits filed as inhibitors; also: potency is read from the fitted curve at half-maximal effect; nearly all actives have a fitted effect of over 80% in size
HCV cytotox: toxic to HCV host cells, flagging false HCV inhibitors; Potency, µM (doses to about 41.8 µM), without a hit: at the highest dose activity change, negative = cytotoxicity, usual class: inhibitors; 22% of 640 active; AID 720576; shares compounds with HCV inh; HCV host cell line cytotoxicity counterscreen;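 also: potency is read from the fitted curve at half-maximal effect; 44 h compound exposure; % is scaled to controls: 0 for no effect and ±100 for the full control effect; nearly all actives have a fitted effect of over 55% in size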
* hit, by the source's call; ? = inconclusive; · = no result shown. Hits are enriched below; roughly 7.3% of the tested compounds scored in any of these assays. Unless noted, calls follow the shape of the dose curve; as a rule, active = well fitted curve in the direction sought with a large enough effect; inconclusive = small, poorly fitted or top-dose-only effect, or another doubt; inactive = no such curve, though single readings can be large; an effect the other way counts as inactive or inconclusive.

SMILES	HCMV inh	AmpC detergent	AmpC inh no detg	FMDV inh	HCV inh	HCV inh confirm	HCV cytotox
CCOc1ccc(N2CC(C(=O)NC3CCCCCC3)CC2=O)cc1 (stereo not given)	-4	-4%	-5%	-23%	-9%	·	·
Fc1ccccc1Nc1nc(-c2ccncc2)nc2ccccc12	35	-20%	-25%	?	2.2µM*	8.9µM*	30%
COC(=O)c1sc(NC(=O)/C=C/c2ccccc2Cl)nc1C	4	6%	-20%	14%	5.6µM*	?	1%
COc1ccc(NC(=O)c2ccc(CN3CCN(c4ccccc4)CC3)cc2)cc1	-34	3%	-49%	?	-16%	·	·
O=C(NCc1ccco1)C1=COC2=NC(=O)N(Cc3ccccc3)CCN12	-8	·	·	·	·	·	·
Cc1ccc2c(c1)c1c3n2CC(=C2C(=O)OC(C)(C)OC2=O)NC3CCC1 (stereo not given)	-24	-12%	-23%	·	5µM*	28µM*	-34%
O=C(c1ccccc1)N1CCC(c2nc(-c3ccc(S(=O)(=O)NCC4CCCO4)cc3)no2)CC1 (stereo not given)	-89*	-4%	28%	·	2.8µM*	3.5µM*	8.9µM*
Cc1ccc(NC(=O)C2CCN(S(=O)(=O)c3c(C)noc3/C=C/c3ccco3)CC2)cc1C	?	2%	·	?	·	·	·
c1ccc2c(N3CCCCCC3)nc(-c3ccncc3)nc2c1	?	1%	3%	?	8.9µM*	0.01µM*	18%
N#Cc1c(NC(=O)CSc2ncnc3c2cnn3-c2ccccc2Cl)sc2c1CCCC2	?	-12%	-39%	-11%	?	·	·
CCOc1cc(-c2c(C#N)c(N)nc3c2CCc2ccccc2-3)ccc1O	-19	-11%	-38%	?	?	·	·
COc1ccccc1N1CCN(C(=O)Cn2cnc3sc(C)c(S(=O)(=O)N4CCC(C)CC4)c3c2=O)CC1	12	8%	·	-25%	·	·	·
CC1(C)O[C@@H]2[C@H](O1)[C@@H](O)C[C@H]2n1cnc2c(Cl)ncnc21	15	·	·	·	·	·	·
CCOc1ccc(-c2nc3c(c(SCC(=O)N4CCCCC4)n2)Cc2cc(C)ccc2O3)cc1	29	3%	·	10%	·	·	·
Cc1ccc(C)c(CN2C(=O)c3ccccc3S(=O)(=O)c3ccc(C(=O)Nc4ccccc4C(F)(F)F)cc32)c1	-1	-4%	·	10%	·	·	·
O=[N+]([O-])c1ccc(/C=[N+](\[O-])[C@@H]2CCCC[C@@H]2/[N+]([O-])=C/c2ccc([N+](=O)[O-])o2)o1	-98*	3%	-7%	32µM*	?	?	?
COc1ccc(-c2nc(-c3ccccc3OC)no2)cc1OC	31	3%	226%	2%	?	22µM*	5%
CC1=CC=CC2=NC(=O)CC(C)(C(=O)N(CC(=O)NC3CCCC3)c3ccccc3C)N12 (stereo not given)	4	?	-6%	-14%	4%	·	·
CCOC(=O)c1ccc(NC(=S)N(CCCN2CCCC2)Cc2cccs2)cc1	-26	?	-10%	41%	?	?	22%
CCOC(=O)c1c(C)n(C)c2cc(Br)c(OC)cc12	-28	0%	111%	-14%	7.9µM*	14µM*	16%
C=CCCc1ccc(C#N)c(SCc2c(C(=O)OCC)c3cc(OC(C)=O)c(Br)cc3n2C)n1	·	-6%	-33%	?	?	·	·
CCOc1ccccc1NC(=O)CSc1nnc(Cc2ccc(OC)cc2)c(=O)n1N	8	?	-28%	-14%	?	7.9µM*	26%
CCOCCCNCc1cc(Br)ccc1OCc1ccccc1	-34	-8%	6%	-2%	?	·	·
O=C(Nc1ncc(Cc2ccc(C(F)(F)F)cc2)s1)c1ccc(-c2cccc([N+](=O)[O-])c2)o1	?	-10%	-29%	?	2.5µM*	13µM*	?
Cc1ccc(C(C)NC(=O)c2ccco2)cc1 (stereo not given)	13	4%	-12%	10%	6.3µM*	-24%	-10%
SMILES	HCMV inh	AmpC detergent	AmpC inh no detg	FMDV inh	HCV inh	HCV inh confirm	HCV cytotox
O=C(Nc1ccc(Cl)cc1)Nc1nnc(SCc2ccc(Cl)cc2)s1	-18	7%	-19%	?	13%	·	·
C=CCc1cccc2cc(C(=O)O)c(=O)oc12	-15	2%	-4%	-3%	10%	·	·
CCCCn1c(N)c(N(C(=O)CSc2nnnn2-c2ccccc2)C2CCCC2)c(=O)[nH]c1=O	-15	6%	-14%	-1%	-1%	·	·
CCOc1cc(CNCCc2ccc(S(N)(=O)=O)cc2)cc(Cl)c1OCc1ccccc1	-61*	2%	23%	20µM*	1.6µM*	4.4µM*	13µM*
CCOc1ccc(CCNC(=O)c2cc3sccc3n2C)cc1OCC	-11	-11%	23%	?	6.3µM*	14µM*	?
Cc1cc(Cl)cc(Cl)c1OCCN1CCCC1	9	-6%	59%	-7%	-6%	·	·
C/C(=N\Nc1ccc2nncn2n1)c1ccccn1	-96*	-4%	-6%	23%	2µM*	5.6µM*	?
COc1cccc(CN2C(=O)NC(C)(C3CCN(Cc4cc(F)cc(F)c4)CC3)C2=O)c1OC (stereo not given)	·	·	·	-3%	·	·	·
COc1ccc(NC(=S)NCCSc2ccc(Cl)cc2)c(OC)c1	-26	-2%	6%	-8%	5.6µM*	25µM*	-24%
CN(CC(=O)Nc1cccc(F)c1)C(=O)c1ccc2c(c1)CC(c1ccccc1)OC2=O (stereo not given)	-19	0%	44%	?	?	·	·
O=C(Nc1ccc(S(=O)(=O)N2CCCC2)cc1)c1ccc(CN2CCc3ccccc3C2)cc1	·	-1%	-7%	?	7.1µM*	0.63µM*	1µM*
COC(=O)c1cc(C(=O)c2ccc(Cl)cc2)n2c(=O)/c(=C\N(C)C)sc12	-17	1%	-14%	-17%	2.8µM*	7.9µM*	-45%
O=C(C[C@@H]1C/C=C\C[C@@H](NC(=O)OCC2c3ccccc3-c3ccccc32)C(=O)OCCNC1=O)N[C@@H](CO)Cc1ccccc1	-8	·	193%	-17%	1.8µM*	?	-13%
Nc1nc(Cl)cc(N2CCC(c3cc(-c4ccc(Cl)cc4)n[nH]3)CC2)n1	-104*	?	31%	16µM*	4µM*	11µM*	?
COCCn1c(=N)c(C(=O)NCc2ccco2)cc2c(=O)n3ccccc3nc21	12	?	-16%	-13%	-29%	·	·
CCN(C(=O)c1cc2cc3ccc(OC)cc3nc2o1)c1cccc(C)c1	-20	1%	·	-2%	·	·	·
O=C(CCc1nnc2n(Cc3ccc(Cl)cc3)c(=O)c3ccccc3n12)N1CCN(c2ccccn2)CC1	·	-7%	42%	?	3.5µM*	4µM*	48%
COc1ccc(OC)c(NC(=O)c2nnn(Cc3ccccc3C)c2N)c1	0	1%	-12%	19%	7.1µM*	22µM*	43%
